Substitutions are numbered along the chain they refer to.

Common to all, as to experiment: PBM; 200 nM protein, PBS
What all share (details): dsDNA, one strand shown

Experiment [1] addresses CRX (Homo sapiens, UniProt O43186 26-111).
Experiment [2] has as its target CRX (Homo sapiens, UniProt O43186 26-111, E42D).
Experiment [3] has as its target CRX (Homo sapiens, UniProt O43186 26-111, R41L).
The target of experiment [4] is T1, NKX2-4 (Homo sapiens, UniProt Q9H2Z4 175-261, P217L).
T1 sequence: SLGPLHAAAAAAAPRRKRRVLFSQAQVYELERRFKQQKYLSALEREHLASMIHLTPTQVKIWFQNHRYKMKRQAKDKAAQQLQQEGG

For experiment [5], the target named is T2, VENTX (Homo sapiens, UniProt O95231 78-163, R121Q).
T2 sequence: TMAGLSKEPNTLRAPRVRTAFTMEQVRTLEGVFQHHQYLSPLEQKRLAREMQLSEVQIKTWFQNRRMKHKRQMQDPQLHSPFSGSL

The target of experiment [6] is HOXB9 (Homo sapiens, UniProt P17482 171-250, T197M).
Experiment [7] concerns the target T3, VENTX (Homo sapiens, UniProt O95231 78-163).
T3 sequence: T2 sequence with Q44R

The target of experiment [8] is T4, NKX2-4 (Homo sapiens, UniProt Q9H2Z4 175-261, T231S).
T4 sequence: T1 sequence with L43P, T57S

Experiment [9] has as its target T5, VENTX (Homo sapiens, UniProt O95231 78-163, Y115F).
T5 sequence: T2 sequence with Y38F, Q44R

Experiment [10] has as its target T6, NKX2-4 (Homo sapiens, UniProt Q9H2Z4 175-261).
T6 sequence: T1 sequence with L43P

Experiment [11] addresses HOXB9 (Homo sapiens, UniProt P17482 171-250).
Experiment [12] has as its target T7, NKX2-4 (Homo sapiens, UniProt Q9H2Z4 175-261, R246Q).
T7 sequence: T1 sequence with L43P, R72Q

The target in experiment [13] is HOXB9 (Homo sapiens, UniProt P17482 171-250, R186Q).
Sequence of HOXB9 (Homo sapiens, UniProt P17482 171-250, R186Q) (P17482 171-250 R186Q): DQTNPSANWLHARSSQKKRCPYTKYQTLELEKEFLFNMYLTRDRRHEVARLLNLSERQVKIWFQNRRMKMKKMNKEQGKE

Sequence of CRX (Homo sapiens, UniProt O43186 26-111) (O43186 26-111): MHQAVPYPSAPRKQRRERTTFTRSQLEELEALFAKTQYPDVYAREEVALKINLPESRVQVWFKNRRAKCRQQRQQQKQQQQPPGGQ
Sequence of CRX (Homo sapiens, UniProt O43186 26-111, R41L) (O43186 26-111 R41L): as the sequence (O43186 26-111) above, with R16L counted along it
Sequence of CRX (Homo sapiens, UniProt O43186 26-111, E42D) (O43186 26-111 E42D): as the sequence (O43186 26-111) above, with E17D counted along it
Sequence of HOXB9 (Homo sapiens, UniProt P17482 171-250, T197M) (P17482 171-250 T197M): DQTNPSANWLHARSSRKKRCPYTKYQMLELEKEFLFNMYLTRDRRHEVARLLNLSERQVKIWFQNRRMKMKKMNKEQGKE
Sequence of HOXB9 (Homo sapiens, UniProt P17482 171-250) (P17482 171-250): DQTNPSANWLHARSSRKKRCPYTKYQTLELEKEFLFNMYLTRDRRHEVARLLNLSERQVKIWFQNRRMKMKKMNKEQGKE

For the sequence CCGTCGCG, the binding signal with CRX [1] is 8.16 upbm affinity estimate (log intensity, higher = more binding, comparable within an allelic series); in the experiment with CRX [2], 8.11 upbm affinity estimate (log intensity, higher = more binding, comparable within an allelic series); with CRX [3], 8.14 upbm affinity estimate (log intensity, higher = more binding, comparable within an allelic series).

Regarding AATTCCAT, the binding signal is 10.2 upbm affinity estimate (log intensity, higher = more binding, comparable within an allelic series) with CRX [1]; 10.1 upbm affinity estimate (log intensity, higher = more binding, comparable within an allelic series) with CRX [2]; 9.91 upbm affinity estimate (log intensity, higher = more binding, comparable within an allelic series) in the experiment with CRX [3].

As to TAAGATTA, the binding signal in the experiment with CRX [1] is 12.8 upbm affinity estimate (log intensity, higher = more binding, comparable within an allelic series); with CRX [2], 12.6 upbm affinity estimate (log intensity, higher = more binding, comparable within an allelic series); with CRX [3], 12.4 upbm affinity estimate (log intensity, higher = more binding, comparable within an allelic series).

For AGCACCAG, the binding signal in the experiment with CRX [1] is 8.33 upbm affinity estimate (log intensity, higher = more binding, comparable within an allelic series); with CRX [2], 8.39 upbm affinity estimate (log intensity, higher = more binding, comparable within an allelic series); with CRX [3], 8.39 upbm affinity estimate (log intensity, higher = more binding, comparable within an allelic series).

On to CGACGGAC, for which the binding signal with CRX [1] was 8.32 upbm affinity estimate (log intensity, higher = more binding, comparable within an allelic series); with CRX [2], 8.15 upbm affinity estimate (log intensity, higher = more binding, comparable within an allelic series); with CRX [3] it was 8.24 upbm affinity estimate (log intensity, higher = more binding, comparable within an allelic series).

CACCAGGC: the binding signal with CRX [1] was 8.58 upbm affinity estimate (log intensity, higher = more binding, comparable within an allelic series); with CRX [2], 8.49 upbm affinity estimate (log intensity, higher = more binding, comparable within an allelic series); in the experiment with CRX [3] it was 8.39 upbm affinity estimate (log intensity, higher = more binding, comparable within an allelic series).

With CAGGCTAG, the binding signal was 8.3 upbm affinity estimate (log intensity, higher = more binding, comparable within an allelic series) with CRX [1]; 8.21 upbm affinity estimate (log intensity, higher = more binding, comparable within an allelic series) with CRX [2]; 8.16 upbm affinity estimate (log intensity, higher = more binding, comparable within an allelic series) with CRX [3].

Regarding GATAAACC, the binding signal in the experiment with CRX [1] was 11.4 upbm affinity estimate (log intensity, higher = more binding, comparable within an allelic series); with CRX [2], 11.1 upbm affinity estimate (log intensity, higher = more binding, comparable within an allelic series); in the experiment with CRX [3] it was 10.9 upbm affinity estimate (log intensity, higher = more binding, comparable within an allelic series).

Consider GCCTGACA, for which the binding signal is 8.49 upbm affinity estimate (log intensity, higher = more binding, comparable within an allelic series) with CRX [1]; 8.43 upbm affinity estimate (log intensity, higher = more binding, comparable within an allelic series) with CRX [2]; 8.39 upbm affinity estimate (log intensity, higher = more binding, comparable within an allelic series) in the experiment with CRX [3].

Regarding ACTGGACC, the binding signal with CRX [1] is 8.04 upbm affinity estimate (log intensity, higher = more binding, comparable within an allelic series); with CRX [2], 8.07 upbm affinity estimate (log intensity, higher = more binding, comparable within an allelic series); with CRX [3], 8.11 upbm affinity estimate (log intensity, higher = more binding, comparable within an allelic series).

With AGGCATAA, the binding signal is 10.3 upbm affinity estimate (log intensity, higher = more binding, comparable within an allelic series) in the experiment with CRX [1]; 10.1 upbm affinity estimate (log intensity, higher = more binding, comparable within an allelic series) with CRX [2]; 9.78 upbm affinity estimate (log intensity, higher = more binding, comparable within an allelic series) with CRX [3].

On to CCGGATAA, for which the binding signal with CRX [1] was 11.5 upbm affinity estimate (log intensity, higher = more binding, comparable within an allelic series); with CRX [2], 11.3 upbm affinity estimate (log intensity, higher = more binding, comparable within an allelic series); in the experiment with CRX [3], 10.9 upbm affinity estimate (log intensity, higher = more binding, comparable within an allelic series).

With AGATAATC, the binding signal was 12.9 upbm affinity estimate (log intensity, higher = more binding, comparable within an allelic series) in the experiment with CRX [1]; 12.7 upbm affinity estimate (log intensity, higher = more binding, comparable within an allelic series) with CRX [2]; 12.7 upbm affinity estimate (log intensity, higher = more binding, comparable within an allelic series) in the experiment with CRX [3].

Turning to AGAAGGAG, the binding signal with CRX [1] was 8.23 upbm affinity estimate (log intensity, higher = more binding, comparable within an allelic series); with CRX [2], 8.28 upbm affinity estimate (log intensity, higher = more binding, comparable within an allelic series); with CRX [3], 8.25 upbm affinity estimate (log intensity, higher = more binding, comparable within an allelic series).

Consider CAACCTGC, for which the binding signal was 8.42 upbm affinity estimate (log intensity, higher = more binding, comparable within an allelic series) with CRX [1]; 8.42 upbm affinity estimate (log intensity, higher = more binding, comparable within an allelic series) with CRX [2]; 8.35 upbm affinity estimate (log intensity, higher = more binding, comparable within an allelic series) in the experiment with CRX [3].

As to CACCGCGG, the binding signal in the experiment with NKX2-4 [4] was 9.48 upbm affinity estimate (log intensity, higher = more binding, comparable within an allelic series); with VENTX [5], 8.21 upbm affinity estimate (log intensity, higher = more binding, comparable within an allelic series); with HOXB9 [6], 8.56 upbm affinity estimate (log intensity, higher = more binding, comparable within an allelic series); in the experiment with VENTX [7], 8.03 upbm affinity estimate (log intensity, higher = more binding, comparable within an allelic series); with NKX2-4 [8], 9.5 upbm affinity estimate (log intensity, higher = more binding, comparable within an allelic series); in the experiment with VENTX [9] it was 8.12 upbm affinity estimate (log intensity, higher = more binding, comparable within an allelic series). For the same sequence, the binding signal with NKX2-4 [10] is 9.48 upbm affinity estimate (log intensity, higher = more binding, comparable within an allelic series); with HOXB9 [11] it was 8.55 upbm affinity estimate (log intensity, higher = more binding, comparable within an allelic series); with NKX2-4 [12], 9.54 upbm affinity estimate (log intensity, higher = more binding, comparable within an allelic series); in the experiment with HOXB9 [13], 8.55 upbm affinity estimate (log intensity, higher = more binding, comparable within an allelic series).

These data come from article PMC11006913.
